Records with an inconclusive call do not appear. The source made the active and inactive calls. The call rests on the fitted dose curve; in most records, active means well fitted curve in either direction with a large enough effect; inconclusive means small, poorly fitted or top-dose-only effect; inactive means no such curve, though single readings can be large or run the other way.

The experiment has as its target Lysosomal alpha-glucosidase (Homo sapiens) (UniProt P10253). Briefly: Confirmation of Inhibitors and Activators of Purified Human alpha-Glucosidase Using an Alternate Red Fluorescent Susbtrate. Particulars: purified enzyme, red fluorogenic substrate; series mostly up to 63.4 µM. The procedure, abridged: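 Concentration series tested against 4 nM purified human enzyme, pH 5.0 citrate buffer with Tween-20; 400 uM resorufin glycoside substrate, 20 min room temperature, NaOH/glycine stop. Fluorescence normalized to no-enzyme and full-activity controls; Hill-equation AC50.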
With `CCCN1CNc2c(c(=O)[nH]c(=S)n2CCc2ccsc2)C1`, the Potency is 25.1 µM (active). Regarding `Clc1ncc(C#Cc2ccccc2)c2ncncc12`, the Potency entry is “inactive”. Turning to `CCCN1CNc2c(c(=O)[nH]c(=O)n2CCc2ccc(OC)c(OC)c2)C1`, the Potency is 14.1 µM (active). In the case of `Cc1ccc(S(=O)(=O)N2CCN(C(=O)N(c3ccccc3)c3ccccc3)CC2)cc1`, the Potency entry is “inactive”. Regarding `CCCN1CNc2c(c(=O)[nH]c(=S)n2CCC(C)C)C1`, the Potency result is “inactive”.

As for `CCCN1CNc2c(c(=O)[nH]c(=S)n2CCc2ccccc2OC)C1`, the Potency was 11.2 µM (active). The value for `CC(=O)c1ccc(N2CCN(S(=O)(=O)c3ccc4c(c3)CCC(=O)N4)CC2)cc1` was “inactive”; that for `O=c1[nH]cc(C#Cc2ccccc2)c2ncncc12` was “inactive”. As for `COc1ccc(CCn2c3c(c(=O)[nH]c2=S)CN(Cc2ccccc2)CN3)cc1OC`, the figure is 1.78 µM (active); as for `O=c1[nH]cc(CCc2ccccc2)c2ncncc12`, “inactive”; as for `CCCN1CNc2c(c(=O)[nH]c(=S)n2CCc2cc(C)ccc2C)C1`, 3.16 µM (active). As for `CCCN1CNc2c(c(=O)[nH]c(=S)n2CCc2ccc(Cl)c(Cl)c2)C1`, the figure is 2.24 µM (active). Consider `CCCN1CNc2c(c(=O)[nH]c(=S)n2CCc2cc(Cl)ccc2Cl)C1`, for which the Potency is 0.794 µM (active). For `CCCN1CNc2c(c(=O)[nH]c(=S)n2CCC(C)(C)C)C1`, the Potency result is “inactive”.

In the case of `OCCNc1nc(-c2cccs2)nc2ccccc12`, the Potency result was “inactive”. As for `CCCN1CNc2c(c(=O)[nH]c(=S)n2CCc2ccccc2C)C1`, the figure is 8.91 µM (active).

In the case of `Nc1nc(N)c2nc(-c3ccccc3)c(N)nc2n1`, the Potency result was “inactive”. As for `CC(=O)c1ccc(N2CCN(S(=O)(=O)c3ccc4[nH]c(=O)[nH]c4c3)CC2)cc1`, the entry is “inactive”. As for `COc1ccc(CCn2c(=S)[nH]c(=O)c3c(C)cc(C)nc32)cc1OC`, the entry is “inactive”; as for `CCCN1CNc2c(c(=O)[nH]c(=S)n2CCc2c(Cl)cccc2Cl)C1`, 1.12 µM (active).

For the compound `CCCN1CNc2c(c(=O)[nH]c(=S)n2CCCc2ccccc2)C1`, the Potency was 31.6 µM (active). The value for `CCCN1CNc2c(c(=O)[nH]c(=S)n2CCc2c(C)cccc2C)C1` was 3.16 µM (active); that for `COc1ccc(CCn2c3c(c(=O)[nH]c2=S)CN(c2ccccc2)CN3)cc1OC` was 7.94 µM (active).

Turning to `OC[C@H]1NC[C@@H](O)[C@@H]1O`, the Potency result is “inactive”. For `COc1ccc(CCn2c3c(c(=O)[nH]c2=S)CN(C(C)C)CN3)cc1OC`, the Potency was 11.2 µM (active).

Source of the values: PubChem BioAssay AID2110 (National Center for Advancing Translational Sciences (NCATS), 2009).
